# Among all 55,000 compounds or so, about 530 (0.96%) were called active. Another 7% or so got no clear call; they are omitted. Calls follow the shape of the dose curve; as a rule, active = well fitted cell-killing curve with a large enough effect; inconclusive = small, poorly fitted or top-dose-only effect; inactive = no such curve, though single readings can be large or run the other way. Many of the other results were omitted from the sample, so actives are more common in it than they were.
# Assay: qHTS Screen for Compounds that Selectively Target Cancer Cells with p53 Mutations: Cytotoxicity of p53 Null Cells at the Nonpermissive Temperature; also: nearly all actives have a fitted effect of over 50% in size;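 as to activity, negative = cell killing: 0% = DMSO only and -100% = full killing by 100 µM tamoxifen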
# Details: H1299 p53-null (neo) cells, 39C, ATPlite viability, 24 h; series mostly up to 46.1 µM; activity, negative = cell killing: at the top concentration
# Excerpt: NIH Chemical Genomics Center [NCGC] NIH Molecular Libraries Screening Centers Network [MLSCN] MLSCN Grant: 1 X01 MH079844-01 Assay Submitter (PI): Dr. SUN, YI, University of Michigan NCGC Assay Overview: Synthetic Lethal Screen for Compounds to Kill Cancer Cells with p53 Mutation. Tumor suppressor gene p53 serves as a major cellular barrier against tumorigenesis. […] The goal of this screening is to identify small molecule probes that selectively kill cancer cells with mutations in p53. This screening was carried out using two lines of H1299 lung cancer cells. The H1299-p53 A138V line express a temperature sensitive p53 mutant (p53ts) in which the mutant p53 protein (A138V) is in the mutant confirmation when grown at 39C (the nonpermissive temperature) and in the wild type conformation when grown at 32C (the permissive temperature). A H1299-neo line (p53 null) grown at both 39C and 32C were used as counter-screens to filter out false positive associated with temperature shifting. The small molecular compounds that selectively target mutant p53-containing cancer cells were selected as candidate probes for further study. A cytotoxicity assay based on the measurement of ATP contents in cells was used in this screen. Concentration-responses of all the compounds in the library collection were determined in qHTS using the cell lines and temperature conditions as above.
# NCGC Assay Protocol Summary: Both the H1299-p53A138V and H1299-neo cell lines were provided by Dr.Yi Sun, a PI at the University Michigan. The cells were maintained and cultured at 37C. The resuspended frozen cells were used to plate the cells in the 1536-well assay plates at a density of 600 cells per well in 5 ul medium. The assay plates with the cells were incubated at 37C for 16 to 30 hours before the experiments. The library compounds in DMSO solution were added to the cells in assay plates and incubated 24 hours at 39C (for mutant p53 conformation) or 32C (for normal p53 conformation as control). An ATP_lite assay kit (PerkinElmer) was used to determine the cell viability. Tomaxifen (100uM) was used as the positive control for cell killing. Data were normalized to the controls for basal activity (DMSO only) and 100% killing (100uM tamoxifen). AC50 values were determined from concentration-response data modeled with the standard Hill equation. P53 assay protocol: 1. Reagent; 5 uL H1299-p53A138V or H1299-neo cell cells/well 2. Time; overnight; 37C incubation 3. Compounds; 23 nL; 5.9 nM to 46 uM 4. Controls; 23 nL; Tamoxifen 100 uM 5. Time; 24 hr; 39C incubation 6. Reagent; 3 uL; ATP_Lite reagent 7. Time; 20 min; Room Temperature 8. Detection; Luminescence; Viewlux plate reader Keywords: p53, synthetic lethal, cancer, cell viability, cytotoxicity, H1299 cell line, luminescence, MLSMR, MLSCN, NIH Roadmap, qHTS, NCGC
# Potency is read from the fitted curve at half-maximal effect.
Compound,Potency,"activity, negative = cell killing"
O=C(Nc1ccc(Cl)cc1C(=O)c1ccccc1)c1cc(Cl)cc(Cl)c1,–,-5.04% (inactive)
CCOc1ccc(C(NC(=O)c2cc(OC)c(OC)c(OC)c2)c2cc(Cl)c3cccnc3c2O)cc1 (stereo not given),3.55 µM (active),–
CN(C)c1cccc(C(=O)Nc2nc3ccc(S(=O)(=O)NC(C)(C)C)cc3s2)c1,–,37.8% (inactive)
COC(=O)COc1cc(C)cc2oc(=O)c3c(c12)CCCC3,–,9.68% (inactive)
Cc1ccc(-n2c(/C=C/c3cccc(C(F)(F)F)c3)nc3ccccc3c2=O)cc1,–,-19.2% (inactive)

# — PubChem BioAssay AID904 (National Center for Advancing Translational Sciences (NCATS), 2007)
